This is a sample that favours compounds with a hit; in the whole collection about 19% have one here.
HT1080-NT tox – kills 2HG-producing HT-1080-NT fibrosarcoma cells; HT-1080-NT fibrosarcoma viability, CellTiter-Glo ATP luminescence, 48 h; Potency, µM (highest dose often 46.1 µM), without a hit: at the highest dose activity, negative = less viability, most hits filed as cytotoxic; actives 1.6% (n = 360,000);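 also: NT is the 2HG producing partner of a matched IDH1 knockdown line; potency is read from the fitted curve at half-maximal effect; 0% = DMSO-treated cells and -100% = media-only wells without cells; nearly all actives have a fitted effect of over 55% in size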
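Luminescent CellTiter-Glo readout after 48 hours of compound exposure at 37 degrees C defined viability of HT-1080-NT cells. Activity was normalized to DMSO wells and cell-free media wells; concentration-response curves were fitted and assigned curve classes.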
HT1080 IDH1KD tx – HT-1080 IDH1 knockdown cell toxicity (counter line); HT-1080 IDH1 knockdown viability, ATP luminescence, 48 h; Potency, µM (titrated, usually from 46.1 µM), for the others: top-dose activity, negative = toxicity, usual class: cytotoxic; actives 2% (n = 360,000);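 also: potency is read from the fitted curve at half-maximal effect; 0% = DMSO wells and -100% = cell-free medium wells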
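% activity derives from luminescence (CellTiter-Glo), normalised to DMSO and no-cell wells. HT-1080-IDH1KD cells, 750/well, had 48 h compound exposure at 37 °C.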
TDP1 cell noCPT – qHTS for Inhibitors of human tyrosyl-DNA phosphodiesterase 1 (TDP1): qHTS in cells in absence of CPT | AID 686978, 2013 | DT40 Tdp1-/- hTDP1 cells, no CPT, ATP luminescence, 48 h | actives 15% (n = 420,000) | Potency, µM (top dose mostly 46.2 µM), for the others: at the highest dose activity change, negative = growth inhibition, usual class: inhibitors; also: potency is read from the fitted curve at half-maximal effect; nearly all actives have a fitted effect of over 55% in size
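No-CPT arm: Tdp1-/-;hTDP1 DT40 cells (400/well) plus compounds, incubated ≥48 hr at 37 °C. Readout CellTiter-Glo luminescence.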
IL1B secr inh – blocks inflammasome-driven IL-1 beta release. THP-1 LPS/ATP IL-1B secretion, AlphaLISA, 16 h; active compounds read low. activity change, % at 57.5 µM. actives 4.7% (n = 360,000); in the data active = activity change below about -50%; inconclusive = mostly about -30% to -49%
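Secreted IL-1B measured by AlphaLISA bead assay after 16 h compound exposure of THP-1 cells; compounds (final up to 57.5 uM) added 1 h before LPS (250 ng/mL) and ATP (1.25 mM) stimulation; lower signal means less secretion.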
TDP1 cell CPT – DT40-hTDP1 cell growth loss with CPT | AID 686979 | actives 12% (n = 420,000) | Potency, µM (highest dose often 46.2 µM), for inactives: at the top dose activity change, negative = growth inhibition, actives largely listed as inhibitors | chicken DT40 Tdp1-/-;hTDP1 cells + 20 nM CPT, ATP luminescence, 48 h; also: potency is read from the fitted curve at half-maximal effect; nearly all actives have a fitted effect of over 55% in size
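Chicken DT40 Tdp1-/- cells complemented with human TDP1, 400 cells/well, exposed to compounds plus 20 nM camptothecin for at least 48 h at 37 C; viability read as ATP content by CellTiter-Glo luminescence.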
An asterisk follows results filed as active; ? = inconclusive; nt = no result given. Unless noted, calls follow the shape of the dose curve; as a rule, active = well fitted curve in the direction sought with a large enough effect; inconclusive = small, poorly fitted or top-dose-only effect, or another doubt; inactive = no such curve, though single readings can be large; an effect the other way counts as inactive or inconclusive. Unless noted, % is scaled to controls: 0 for no effect and ±100 for the full control effect.

SMILES	HT1080-NT tox	HT1080 IDH1KD tx	TDP1 cell noCPT	IL1B secr inh	TDP1 cell CPT
O=C(Cn1ccc2ccccc2c1=O)NCCC(=O)N1CCN(c2cccc(Cl)c2)CC1	-7.1%	-12.2%	?	6.3	14.6µM*
O=c1oc2ccccc2c(N2CCCCC2)c1[N+](=O)[O-]	8.3%	13.8%	16.4µM*	-50.3*	16.4µM*
Cc1ccc(-c2csc(Nc3ccc(C(=O)O)cc3)[n+]2Cc2ccccc2)cc1	-22.9%	-4.4%	?	-10.7	-23.8%
O=C1NC(Cc2ccccc2)C(=O)N1Cc1ccccc1 (stereo not drawn)	9.0%	9.6%	-17.7%	-7.4	4.5%
CC1(Oc2ccc(CC#N)cc2)CCN(Cc2ccc(-n3ccnc3)cc2)C1 (stereo not drawn)	27.1%	17.7%	13µM*	-1.1	?
O=C1CC(c2ccc(F)cc2)CC(O)=C1C=NCCN1CCN(C(=O)Nc2ccccc2)CC1 (stereo not drawn)	2.9%	4.2%	-24.1%	37.4	-0.6%
CC1CCN(c2c([N+](=O)[O-])c(=O)oc3ccccc23)CC1	13.7%	17.9%	23.1µM*	-13.5	16.4µM*
COc1ccc(-c2cc3nc(NCc4ccc(C)cc4C)n(C)c(=O)c3s2)cc1OC	-1.9%	14.1%	?	49.1	?
CCc1ccc(NC(=O)c2cc(S(=O)(=O)N3CCCCCC3)ccc2F)cc1	nt	nt	18.4µM*	nt	?
O=C(Nc1cccc(F)c1)c1oc2ccccc2c1NC(=O)C12CC3CC(CC(C3)C1)C2	nt	nt	11.9%	nt	-5.0%
COc1ccccc1Cn1c(CNS(=O)(=O)c2c(C)cc(C)cc2C)nc2cccnc21	nt	nt	16.4µM*	nt	16.4µM*
CN(Cc1ccccc1)c1cc2c(c3c1ccn3C)C1CCC2O1 (stereo not drawn)	-26.6%	?	18.4µM*	-2.4	?
COc1c(Cl)cc(C(=O)Nc2ccccc2-c2ccccc2)cc1Cl	-0.2%	8.3%	29.1µM*	?	?
Cn1c(=O)n(CC(=O)O)c(=O)c2c1nc1n2CCCN1CCc1ccccc1	-3.1%	-2.3%	0.5%	7.7	1.9%
COc1ccc(/C=C/C(=O)Nc2ccc(-n3nncc3-c3ccccc3)cc2)cc1OC	-1.1%	-8.5%	8.2µM*	3.5	20.6µM*
NC(=O)C1CCN(C(=O)c2ccc(Cl)c(S(=O)(=O)N3CCc4ccccc43)c2)CC1	-0.9%	-1.1%	?	14.8	?
CCOC(=O)CC(=O)CSc1n[nH]c(=O)[nH]c1=O	0.6%	-3.6%	2.9%	13.7	11.3%
COc1ccccc1C(CNC(=O)CNC(=O)c1cccc(Cl)c1)N1CCCC1 (stereo not drawn)	9.2%	12.1%	-19.6%	-20.1	-0.5%
Cc1ccc(S(=O)(=O)Nc2cc(C)cn(Cc3ccc(F)cc3)c2=O)cc1	-26.4%	?	?	5.2	25.9µM*
Cc1ccc(-n2ncc3c(=O)n(CC(=O)N(C(C)C)C(C)C)cnc32)cc1	4.8%	5.0%	3.0%	14.0	-3.0%
CC(C)Cn1cnc2c(SCc3ccccc3Cl)nc(N)nc21	-20.7%	?	?	?	?
COC(=O)[C@H]1C[C@H](OC(=O)Nc2cccs2)[C@@]2(O)CN(S(=O)(=O)c3ccc(C)cc3)CC2[C@H]1C(=O)OC (stereo partly drawn)	-7.1%	4.9%	?	-56.0*	?
O=c1cnc2ccccc2n1Cc1ccccc1C(F)(F)F	21.7%	8.5%	-27.9%	-13.6	?
O=C(N/N=C/c1ccc([N+](=O)[O-])cc1)c1cccs1	0.2%	0.7%	-22.4%	?	?
